# Laboratory results from PubChem BioAssay (NCI).
# The panel holds about 79,000 compounds, 15% with a hit somewhere; the sample as a whole holds those more often. Values without a mark were called inactive. Active and inactive are the calls of the source. Cut-off read from the data, not from the text of the source: active = growth inhibition above about 70%; inactive = the rest.
# What was measured:
# [1] = NCI Yeast Anticancer Drug Screen. Data for the rad50 strain (AID 155);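 note: 0% = growth of vehicle-only cultures of the same strain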; settings: S. cerevisiae rad50 strain growth inhibition; at 50.0 µM; active compounds read high
# In short: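 DNA repair mutant yeast, compound exposure, growth read-out; inhibition is taken relative to vehicle.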
# [2] = NCI Yeast Anticancer Drug Screen. Data for the mec2-1 strain (AID 157); settings: S. cerevisiae mec2-1 strain, at 50.0 µM, active compounds read high
# In short: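 Strain: mec2-1 (DNA repair/cell cycle alteration). Compound exposure, then growth measured; inhibition expressed relative to vehicle.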
# [3] = NCI Yeast Anticancer Drug Screen. Data for the sgs1 mgt1 strain (AID 161);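 note: 0% = growth of cultures given vehicle only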; settings: S. cerevisiae sgs1 mgt1 strain, at 50.0 µM, active compounds read high
# In short: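 Test agents were incubated with a DNA-repair-mutant yeast strain. Growth was then read and compared against vehicle-treated controls.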
# [4] = NCI Yeast Anticancer Drug Screen. Data for the cln2 rad14 strain (AID 165);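 note: 0% = growth equal to vehicle treated cultures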; settings: S. cerevisiae cln2 rad14 strain, at 50.0 µM, active compounds read high
# In short: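 Compounds are applied to the cln2 rad14 yeast strain, and growth is then compared with that of vehicle-treated cultures to give inhibition.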
# [5] = NCI Yeast Anticancer Drug Screen. Data for the bub3 strain (AID 167); settings: S. cerevisiae bub3 mutant strain, at 50.0 µM, active compounds read high
# In short: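 In this screen, a yeast mutant lacking normal mitotic checkpoint function is challenged with compound. Relative growth versus vehicle gives the inhibition value.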
# [6] = NCI Yeast Anticancer Drug Screen. Data for the mlh1 rad18 strain (AID 175); settings: S. cerevisiae mlh1 rad18 strain growth inhibition; at 50.0 µM; active compounds read high
# In short: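 Read-out is yeast growth inhibition, calculated against vehicle-only controls. The compound was applied to a strain engineered with DNA damage repair alterations.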
SMILES,growth inhibition [1],growth inhibition [2],growth inhibition [3],growth inhibition [4],growth inhibition [5],growth inhibition [6]
CC1=NN(c2ccccc2)C(=O)/C1=C1\SC(c2ccccc2)(c2ccccc2)c2ccccc21,-29.4%,0.9%,1.8%,7.95%,23.2%,-30.4%
O=C(CN1C(=O)CC(c2ccccc2)(c2ccccc2)C1=O)N1CCN(CCO)CC1,-0.35%,-4.6%,-22.1%,-5.25%,-16.2%,2.3%
Cc1nnc2sc(Cl)nn12,26.9%,48.8%,48.1%,17.7%,12.9%,22.8%
Clc1ccc(-c2ncc(-c3ccccc3)o2)c(Cl)c1,9.35%,-3.4%,5.65%,-39.9%,9.2%,23.2%
NC(=S)NNC(=O)c1ccc([N+](=O)[O-])cc1,10.4%,18.9%,-3.1%,-17.9%,1.35%,36.9%
CN(CC1CCCCC1=O)CC1CCCCC1=O (stereo unspecified),8.65%,10.2%,-11.1%,-8.8%,19%,-3.55%
C=CCOC(=O)C(C#N)C(C)CC(=O)OCC (stereo unspecified),-5.65%,-1.15%,-22.9%,-0.35%,5.25%,-5.55%
CC(Sc1ccccn1)C(=O)c1ccccc1 (stereo unspecified),-1.55%,-6.75%,-4.05%,-52.5%,-9.05%,1.2%
CCCN1C(=O)CC(NC(C)=O)C1=O (stereo unspecified),-2.85%,6.45%,8.1%,-17.9%,-5.85%,9.65%
O=C(N[C@@H](CCl)[C@H](Cl)c1ccc([N+](=O)[O-])cc1)c1ccc([N+](=O)[O-])o1,85.3% (active),76.2% (active),93.3% (active),83.7% (active),87.3% (active),92.8% (active)
OCCN(Cc1ccccc1)Cc1ncccc1O,9.35%,-27.1%,-11.4%,8.85%,-3.9%,5.7%
CCCCCCCCCCCC[Si](c1ccccc1)(c1ccccc1)c1ccccc1,9.3%,6.2%,26.1%,22.9%,1%,24.5%
NNC(=O)C(=O)Nc1nccs1,0.65%,0.85%,2.05%,6.95%,-5.3%,-4.6%
N#CCCOCCN1CCN(c2cccc(Cl)c2)CC1,9.85%,-7.8%,12%,-2.6%,51.6%,23.1%
NC(=O)NNC(=O)NC12CC3CC(CC(C3)C1)C2,-19%,-11.8%,-10.2%,-45.8%,0.65%,21.6%
O=[N+]([O-])c1ccc(/C=N/Nc2cnnc(Cl)c2Cl)cc1,-0.6%,1.75%,-1.95%,-33%,2.45%,1.65%
CC(=O)N(C1CCCCC1)C1CCCCC1,30.2%,20.6%,13.4%,-2.05%,-2.2%,45%
CCOC(=O)Cn1ccc[n+]1CC(=O)c1ccccc1,-14.9%,7.9%,17.4%,-16.2%,-15.4%,-3.1%
COc1cccc(NC(=O)CC(=O)N2N=C(n3ccc4ccccc43)CC2c2ccccc2)c1 (stereo unspecified),-36.3%,-11.4%,-6%,11.1%,-3.1%,-16.6%
Cc1ccc(S(=O)(=O)N2CC(CCl)N(S(=O)(=O)c3ccc(C)cc3)CC2CCl)cc1 (stereo unspecified),28.5%,7.45%,20.6%,10.4%,4.35%,20.9%
O=C1/C(=C/c2ccc(Cl)cc2)Oc2ccccc21,-31.4%,-7.05%,-18.9%,1.4%,-8.1%,-19.6%

SMILES,growth inhibition [1],growth inhibition [2],growth inhibition [3],growth inhibition [4],growth inhibition [5],growth inhibition [6]
ONC1=Nc2ccccc2C(=S)N2CSCC12 (stereo unspecified),-21%,-13.4%,-26.4%,-19.6%,-21.6%,15.9%
C=CC(=O)NC1CCCCC1,-8.9%,-10.9%,-19.8%,-8.9%,-6.8%,-22.4%
CC(=O)NC1=C(N2CCC2C)C(=O)c2ccccc2C1=O (stereo unspecified),-2.4%,0.8%,6.15%,-4.4%,-43.9%,-11.4%
O=C1CCCC(=O)c2c(O)ccc(O)c21,4.4%,-4.15%,9.5%,-3.4%,10.7%,5.65%
CCCC(=O)Nc1cn(COC)c(C(=O)N2C[C@@H]3C[C@]34C2=CC(=O)c2[nH]cc(C)c24)n1,28.2%,20.4%,34.4%,14.2%,26.2%,50.8%
CC(=O)c1ccc(N2C(=O)C/C(=C/c3ccccc3O)C2=O)cc1,16.1%,0.05%,9.3%,-20.9%,5.2%,16.6%
CC(COCc1ccccc1)C1OC(C)(C)OC(C#N)C1C (stereo unspecified),-1.05%,-1.4%,-4.8%,-20.4%,11.7%,14.3%
Cc1ccc(S(=O)(=O)N2CN(S(=O)(=O)c3ccc(C)cc3)CN(S(=O)(=O)c3ccc(C)cc3)C2)cc1,-29.4%,-32.2%,-22.8%,-6.9%,-40.3%,-24.8%
N/C(=N\O)c1ccccc1,27.1%,0.6%,13.7%,15.3%,4.35%,23.1%
Cc1ccc(N2C(=O)c3ccccc3NC2(C)CCl)cc1 (stereo unspecified),4.55%,-9.25%,10.9%,-3.7%,33.1%,1.3%
Sc1ccccc1N=Cc1ccc(C=Nc2ccccc2S)cc1,-15.8%,-8.05%,7.1%,18.8%,4.45%,-3.75%
CCCCC(CC)(CO)CCC (stereo unspecified),-8.75%,-19%,-13.7%,2.55%,-9.45%,4%
CSCCC(NC(=O)c1cnc2ccccc2c1)C(N)=O (stereo unspecified),-0.25%,-4.85%,2.6%,-33.6%,-21.8%,14.8%
Clc1cc(Cl)cc(Nc2nc3ccccc3nc2-c2cccs2)c1,-19.3%,-14%,33.2%,3.35%,-29.1%,-10.2%
CCC[n+]1cccc(C#N)c1,6.15%,5.4%,-7.35%,-24.9%,-4.2%,22.2%
CCOC(=O)c1ccc(NC(=S)NCc2cccnc2)cc1,11.6%,-3.25%,24.6%,4.95%,22.2%,-6.7%
CC1=CC(=O)[C@@H](O)[C@]2(C)[C@H]3[C@@]4(O)OC[C@]35[C@H]([C@@H](CO)[C@H]4O)[C@@H](OC3OC(CO)C(O)C(O)C3O)C(=O)O[C@@H]5C[C@@H]12 (stereo partly specified),-9.55%,-14.5%,-19.2%,2.65%,-25.1%,-25.9%
CC(=O)NC(CCCCN(Cc1ccccc1)C(=O)N(C)N=O)C(=O)NCc1ccccc1 (stereo unspecified),0.3%,-6.7%,24.4%,-0.15%,-22.9%,-6.4%
Cc1cccc(C)c1NC(=O)C(=O)C(C#N)c1ccccc1Cl (stereo unspecified),-13.2%,-47.7%,-10.8%,-1.1%,4.85%,-11.5%
COC(=O)C1(COC(C)=O)CC1,-6.8%,1.55%,6%,-15.6%,-2.75%,-3.2%
